# Reference: PubChem BioAssay (NCI)
# About 83,000 compounds went through this panel and 20% of them were active in at least one assay; those are over-represented in the sample as a whole.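 96-well plates, one dose, 48 hours. Percent growth reported; active if below 10.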 Unmarked numbers belong to inactive results. Active and inactive are the calls of the source.
# Tested on: MOLT-4 leukemia
# Test: NCI-60 one-dose screen, 48 h (100 = growth as untreated, 0 = no growth, -100 = all killed)
# Conditions: 10 µM unless noted
row,Structure (SMILES),growth
1,NC(=O)CSSCC(N)=O,76.8%
2,C=C(C)[C@@H]1CC[C@]2(C(=O)N3CCN(C)CC3)CC[C@]3(C)[C@H](CC[C@@H]4[C@@]5(C)CC[C@H](O)C(C)(C)[C@@H]5CC[C@]43C)[C@@H]12,-35.7% (active)
3,O=C1Nc2cc(Cl)ccc2/C1=C\c1c(-c2ccc(F)cc2)nc2ccccn12,-4.44% (active)
4,CCc1ccc(-c2cn3ccnc3c(-c3ccc4ncn(Cc5ccccc5)c4c3)n2)cc1,45.8%
5,CCOC(=O)c1cc(C(=O)c2ccc(OC)c(OC)c2)n2ccc(/C=C/c3cc[n+](CC(=O)c4ccc(OC)c(OC)c4)cc3)cc12,93.7%
6,COc1cc(/C=C\c2cc(OC)c(OC)c(OC)c2)cc(NC(=O)/C=C/c2cc(OC)c(OC)c(OC)c2)c1OC,30.9%
7,CN1C(N2CCN(S(=O)(=O)c3ccccc3)CC2)=NS(=O)(=O)c2ccccc21,178%
8,O=C1Nc2ccccc2/C1=C\c1c(-c2ccc(F)cc2)nc2ccccn12,57%
9,OCc1cnc2ccccc2c1NC1CCCCCC1,91.5%
10,Oc1c(Cl)cc(Cl)c(Cl)c1CNCCNCc1c(O)c(Cl)cc(Cl)c1Cl,10%
11,CN1[C@@H]2CC[C@H]1/C(=C\c1ccccc1)C(=O)/C2=C/c1ccccc1,14.9%
12,O=C1c2c(c3c4cccc(F)c4[nH]c3c3ccc4ccccc4c23)C(=O)N1O,3.29% (active)
13,CN(C)CCC(=O)c1ccc([N+](=O)[O-])cc1,112%
14,Cc1ccc(-c2nc3ccccn3c2/C=C2/C(=O)Nc3cc(Cl)ccc32)cc1,53.4%
15,CC(=O)[C@@H]1CC[C@]2(C(N)=O)CC[C@]3(C)[C@H](CC[C@@H]4[C@@]5(C)CCCNC(C)(C)[C@@H]5CC[C@]43C)[C@@H]12,60.5%
16,CC(C)N1C(=O)S/C(=C2/SC(=O)N(C(C)C)C2=O)C1=O,99.4%
17,NS(=O)(=O)c1ccc(CCN2C(=O)C3C(C2=O)C2(Cl)C(Cl)=C(Cl)C3(Cl)C2(Cl)Cl)cc1 (stereo not drawn),88.3%
18,Nc1c(S(=O)(=O)O)cc2c3c(cccc13)C(=O)OC2=O,88.9%
19,O=C(CCN1CCCC1)c1ccc([N+](=O)[O-])cc1,113%

row,Structure (SMILES),growth
1,O=C1Nc2ccc(F)cc2/C1=C\c1c(-c2ccccc2)nc2ccccn12,51%
2,O=Cc1ccc(-c2cn3ccnc3c(-c3ccc4ncn(Cc5ccccc5)c4c3)n2)cc1,41.3%
3,N#C/C(=C\c1ccc(C(F)(F)F)cc1)c1cc2ccccc2[nH]1,91.5%
4,O=C1c2cccc3c(-c4ccc5c(c4)ncn5C4CCCCC4)ccc(c23)C(=O)N1c1nc2ccccc2s1,81.1%
5,Cc1cccc(-c2cn3ccnc3c(-c3ccc4ncn(Cc5ccccc5)c4c3)n2)c1,63.1%
6,CCOC(=O)C1=C(CCl)NC(=O)NC1c1ccc2c(c1)OCO2 (stereo not drawn),37.7%
7,CCCN1[C@@H]2CC[C@H]1/C(=C\c1ccc(OC)c(OC)c1)C(=O)/C2=C/c1ccc(OC)c(OC)c1,29.5%
8,COc1ccc(C(=O)C2C(C#N)C(C#N)C3c4ccccc4C=CN23)cc1 (stereo not drawn),95.6%
9,O=C(C[n+]1cccc2ccccc21)c1ccc(O)c(O)c1,6.56% (active)
10,COc1ccc(C(=O)c2nc3ccccc3n2CC(=O)c2ccc(F)cc2)cc1,74.8%
11,CC(=O)[C@@H]1CC[C@]2(CO)CC[C@]3(C)[C@H](CC[C@@H]4[C@@]5(C)CCCNC(C)(C)[C@@H]5CC[C@]43C)[C@@H]12,95.3%
12,NS(=O)(=O)c1ccc(CCN2C(=O)C=CC2=O)cc1,97.4%
13,Nc1ccccc1NC(=O)c1ccc(-n2nc(-c3ccccc3)c3ccccc32)cc1,4.66% (active)
14,N#CC1C(C#N)C2c3ccccc3C=CN2C1C(=O)c1ccc(Br)cc1 (stereo not drawn),102%
15,O=C(CNCCN1CCOCC1)N1c2cccc3cccc(c23)N(C(=O)CNCCN2CCOCC2)C1c1cn(-c2ccccc2)nc1-c1cccc([N+](=O)[O-])c1,48.5%
16,C=C(C)[C@@H]1CC[C@]2(C(=O)N[C@H](CO)Cc3ccccc3)CC[C@]3(C)[C@H](CC[C@@H]4[C@@]5(C)CCCNC(C)(C)[C@@H]5CC[C@]43C)[C@@H]12,-62.6% (active)
17,O=C1c2cccc3c(-c4ccc5c(c4)ncn5C4CCCCC4)ccc(c23)C(=O)N1CCO,71.9%
18,O=C(/C(=C\c1ccc([N+](=O)[O-])cc1)S(=O)Cc1ccc(F)cc1)c1ccc(F)cc1 (stereo not drawn),5.93% (active)
19,NNC(=O)c1ccc(-n2nc(-c3ccccc3)c3ccccc32)cc1,74.8%
